# “And” between values parts separate entries of the source, which are not always exact repeats. Equal entries are not always repeated. Records with an inconclusive call do not appear. More than one record can exist for a structure, and the calls need not agree. The source made the active and inactive calls. How the source made its calls: active means hit-call score of the fitted dose curve at least 0.9, where 1 is the maximum; inconclusive means response in the unintended direction; inactive means score below 0.9.
# How the values were obtained:
# [1] = molecular target: human CYP1A2, CYP1A2 (gene 1544) (UniProt P05177); assay: NVS_ADME_hCYP1A2: NovaScreen (NVS) CYP450-related Enzyme Activity (ADME) Assay for human CYP1A2 (AID 2283102)
# How it was run: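 rec. hCYP1A2 (insect cells), cell-free; fluorogenic substrate; 0.5 h; FI read. Baseline = acetonitrile; signal loss = inhibition. 10 uM duplicate primary → conc. series for actives.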
# [2] = molecular target: human AKT serine/threonine Kinase 1 (AKT1), AKT1 (gene 207) (UniProt P31749); assay: NVS_ENZ_hAKT1: NovaScreen (NVS) Enzymatic Assay for human AKT serine/threonine Kinase 1 (AKT1) (AID 2283138)
# Chain of human AKT serine/threonine Kinase 1 (AKT1), AKT1 (gene 207) (P31749 whole entry, looked up): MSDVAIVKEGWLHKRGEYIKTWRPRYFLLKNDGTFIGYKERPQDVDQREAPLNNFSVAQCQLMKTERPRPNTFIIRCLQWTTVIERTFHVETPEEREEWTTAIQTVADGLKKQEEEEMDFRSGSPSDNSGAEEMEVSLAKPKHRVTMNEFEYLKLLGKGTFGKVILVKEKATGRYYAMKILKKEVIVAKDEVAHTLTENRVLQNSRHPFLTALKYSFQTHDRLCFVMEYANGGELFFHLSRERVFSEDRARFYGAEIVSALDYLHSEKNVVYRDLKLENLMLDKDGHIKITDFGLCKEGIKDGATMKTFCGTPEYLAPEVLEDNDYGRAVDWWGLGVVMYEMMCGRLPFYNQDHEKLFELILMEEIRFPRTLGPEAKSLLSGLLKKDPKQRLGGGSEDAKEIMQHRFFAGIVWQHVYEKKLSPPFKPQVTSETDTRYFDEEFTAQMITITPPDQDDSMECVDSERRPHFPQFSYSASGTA
# How it was run: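 Fluorescence and mobility-shift readout of kinase activity, taken 1 h post-dosing in a cell-free format with recombinant protein. Primary screen at 25 uM in duplicate; hits (e.g. 30% inhibition) retested in concentration series topping at 50 uM.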
# [3] = molecular target: human Beta-secretase (BACE), BACE1 (gene 23621) (UniProt P56817); assay: NVS_ENZ_hBACE: NovaScreen (NVS) Enzymatic Assay for human Beta-secretase (BACE) (AID 2283140);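 further: hits are inhibitors that reduce fluorescent substrate signal versus DMSO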
# Chain of human Beta-secretase (BACE), BACE1 (gene 23621) (P56817 whole entry, looked up): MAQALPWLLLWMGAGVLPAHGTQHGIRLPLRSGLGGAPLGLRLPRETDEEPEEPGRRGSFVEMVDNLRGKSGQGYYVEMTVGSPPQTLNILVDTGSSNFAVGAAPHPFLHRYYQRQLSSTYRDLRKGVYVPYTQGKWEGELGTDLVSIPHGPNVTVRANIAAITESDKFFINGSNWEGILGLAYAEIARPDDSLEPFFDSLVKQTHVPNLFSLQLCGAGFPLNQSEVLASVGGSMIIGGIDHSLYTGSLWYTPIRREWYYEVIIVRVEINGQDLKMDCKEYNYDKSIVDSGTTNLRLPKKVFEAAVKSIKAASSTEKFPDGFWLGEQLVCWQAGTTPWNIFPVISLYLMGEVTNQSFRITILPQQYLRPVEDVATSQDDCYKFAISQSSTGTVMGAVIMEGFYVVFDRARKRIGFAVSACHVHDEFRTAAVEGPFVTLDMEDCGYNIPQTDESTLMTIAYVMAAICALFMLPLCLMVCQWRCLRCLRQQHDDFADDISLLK
# How it was run: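 SF9-expressed enzyme, cell-free; fluorescent substrate readout after 1 h. Screened at 25 uM single concentration, duplicate; hits retested in concentration series. Activity relative to DMSO baseline, loss-of-signal.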
# Caspase-3 (Homo sapiens) = Caspase-3 (Homo sapiens) (UniProt P42574); assay: NVS_ENZ_hCASP3: NovaScreen (NVS) Enzymatic Assay for human Caspase 3 (CASP3) (AID 2283139)
# Chain of Caspase-3 (Homo sapiens) (P42574 whole entry, looked up): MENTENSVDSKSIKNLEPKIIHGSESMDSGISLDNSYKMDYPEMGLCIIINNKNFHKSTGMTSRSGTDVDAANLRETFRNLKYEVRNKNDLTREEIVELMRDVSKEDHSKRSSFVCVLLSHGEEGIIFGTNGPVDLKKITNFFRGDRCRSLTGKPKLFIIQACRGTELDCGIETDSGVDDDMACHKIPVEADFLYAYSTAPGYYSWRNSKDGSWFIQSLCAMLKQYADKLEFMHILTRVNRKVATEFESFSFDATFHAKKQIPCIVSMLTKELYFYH
# How it was run: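 Single-concentration screening at 25 uM in duplicate, with concentration-response follow-up to a 50 uM maximum for chemicals passing the threshold. Caspase-3 (human, E. coli-expressed) activity was read as substrate fluorescence after 1 h, with loss of signal relative to DMSO.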
# [4] = molecular target: human CYP2D6, CYP2D6 (gene 1565) (UniProt P10635); assay: NVS_ADME_hCYP2D6: NovaScreen (NVS) CYP450-related Enzyme Activity (ADME) Assay for human CYP2D6 (AID 2283107)
# Chain of human CYP2D6, CYP2D6 (gene 1565) (P10635 whole entry, looked up): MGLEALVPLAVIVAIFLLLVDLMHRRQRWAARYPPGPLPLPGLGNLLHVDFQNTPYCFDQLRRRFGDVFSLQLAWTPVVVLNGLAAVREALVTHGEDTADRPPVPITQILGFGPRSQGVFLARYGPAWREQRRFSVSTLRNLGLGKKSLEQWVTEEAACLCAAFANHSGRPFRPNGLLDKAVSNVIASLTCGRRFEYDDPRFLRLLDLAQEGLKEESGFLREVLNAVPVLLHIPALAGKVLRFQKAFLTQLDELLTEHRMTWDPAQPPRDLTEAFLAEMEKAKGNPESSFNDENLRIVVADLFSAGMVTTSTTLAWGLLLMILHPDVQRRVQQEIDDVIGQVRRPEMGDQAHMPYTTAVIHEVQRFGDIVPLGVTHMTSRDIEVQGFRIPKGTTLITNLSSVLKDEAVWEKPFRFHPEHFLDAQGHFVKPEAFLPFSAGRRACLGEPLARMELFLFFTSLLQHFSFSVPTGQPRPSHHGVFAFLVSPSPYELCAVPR
# How it was run: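 Insect-cell recombinant enzyme + fluorogenic substrate, cell-free; 1 h incubation; fluorescence intensity readout. Acetonitrile = neg. ctrl/baseline. Single-point 10 uM, duplicate; follow-up concentration series.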
# [5] = molecular target: Cytochrome P450 3A4 (Homo sapiens) (UniProt P08684); assay: NVS_ADME_hCYP3A4: NovaScreen (NVS) CYP450-related Enzyme Activity (ADME) Assay for human CYP3A4 (AID 2283110)
# Chain of Cytochrome P450 3A4 (Homo sapiens) (P08684 whole entry, looked up): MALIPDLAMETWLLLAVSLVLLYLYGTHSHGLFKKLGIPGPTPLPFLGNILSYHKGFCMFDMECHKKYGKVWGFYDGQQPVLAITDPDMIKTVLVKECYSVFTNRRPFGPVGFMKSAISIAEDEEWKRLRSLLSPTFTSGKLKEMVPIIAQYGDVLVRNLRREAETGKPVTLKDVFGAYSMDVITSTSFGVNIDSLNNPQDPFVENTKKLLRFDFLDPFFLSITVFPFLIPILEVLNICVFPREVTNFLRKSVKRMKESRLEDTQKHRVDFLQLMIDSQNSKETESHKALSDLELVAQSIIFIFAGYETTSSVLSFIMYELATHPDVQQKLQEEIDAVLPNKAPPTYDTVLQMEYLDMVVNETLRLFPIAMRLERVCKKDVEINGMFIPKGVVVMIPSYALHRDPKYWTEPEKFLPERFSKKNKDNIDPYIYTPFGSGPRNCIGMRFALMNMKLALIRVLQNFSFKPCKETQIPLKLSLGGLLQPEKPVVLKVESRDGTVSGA
# How it was run: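 Compounds screened in duplicate at 10 uM, with follow-up concentration-response for actives, against insect-cell-expressed recombinant enzyme. Activity read by fluorescence 0.33 h after dosing; loss of signal versus acetonitrile control indicates inhibition.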
# [6] = molecular target: human AKT serine/threonine Kinase 2 (AKT2), AKT2 (gene 208) (UniProt P31751); assay: NVS_ENZ_hAKT2: NovaScreen (NVS) Enzymatic Assay for human AKT serine/threonine Kinase 2 (AKT2) (AID 2283141)
# Chain of human AKT serine/threonine Kinase 2 (AKT2), AKT2 (gene 208) (P31751 whole entry, looked up): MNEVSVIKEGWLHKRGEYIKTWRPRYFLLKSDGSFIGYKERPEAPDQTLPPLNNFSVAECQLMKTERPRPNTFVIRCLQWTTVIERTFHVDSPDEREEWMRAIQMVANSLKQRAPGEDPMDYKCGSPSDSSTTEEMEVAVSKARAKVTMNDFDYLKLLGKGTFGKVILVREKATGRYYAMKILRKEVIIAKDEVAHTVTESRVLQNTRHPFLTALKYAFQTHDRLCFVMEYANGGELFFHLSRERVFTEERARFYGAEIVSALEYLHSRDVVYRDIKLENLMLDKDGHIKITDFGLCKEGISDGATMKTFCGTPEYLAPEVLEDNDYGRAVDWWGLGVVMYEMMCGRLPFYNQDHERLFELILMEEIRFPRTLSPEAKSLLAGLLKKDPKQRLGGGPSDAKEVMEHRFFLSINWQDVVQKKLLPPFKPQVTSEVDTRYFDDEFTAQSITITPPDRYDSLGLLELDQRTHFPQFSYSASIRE
# How it was run: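 Cell-free fluorescence/electrophoretic mobility shift readout of recombinant human AKT2 activity, 1 h after chemical dosing. Duplicate primary screen at 25 uM, then singleton concentration-response up to 50 uM; loss of signal versus DMSO baseline.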
# CDK2 (gene 1017) = CDK2 (gene 1017) (UniProt P24941); assay: NVS_ENZ_hCDK2: NovaScreen (NVS) Enzymatic Assay for human Cyclin-Cependent Kinase 2 (CDK2) (AID 2283144)
# How it was run: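 Compounds screened in duplicate at 25 uM, then in singleton concentration-response to a maximum of 50 uM, against recombinant CDK2; kinase activity read 1 hr after dosing by fluorescence with mobility-shift separation of substrate and product.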
# [7] = molecular target: human Casein Kinase 1-delta (CK1D), CSNK1D (gene 1453) (UniProt P48730); assay: NVS_ENZ_hCK1D: NovaScreen (NVS) Enzymatic Assay for human Casein Kinase 1-delta (CK1D) (AID 2283148)
# How it was run: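 Recombinant human CK1-delta, cell-free; fluorescent substrate with electrophoretic mobility-shift separation of product, read 1 h after dosing. Single 25 uM duplicate screen, then concentration-response up to 50 uM; loss of signal vs DMSO.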
# [8] = molecular target: human CYP2C9, CYP2C9 (gene 1559) (UniProt P11712); assay: NVS_ADME_hCYP2C9: NovaScreen (NVS) CYP450-related Enzyme Activity (ADME) Assay for human CYP2C9 (AID 2283108)
# Chain of human CYP2C9, CYP2C9 (gene 1559) (P11712 whole entry, looked up): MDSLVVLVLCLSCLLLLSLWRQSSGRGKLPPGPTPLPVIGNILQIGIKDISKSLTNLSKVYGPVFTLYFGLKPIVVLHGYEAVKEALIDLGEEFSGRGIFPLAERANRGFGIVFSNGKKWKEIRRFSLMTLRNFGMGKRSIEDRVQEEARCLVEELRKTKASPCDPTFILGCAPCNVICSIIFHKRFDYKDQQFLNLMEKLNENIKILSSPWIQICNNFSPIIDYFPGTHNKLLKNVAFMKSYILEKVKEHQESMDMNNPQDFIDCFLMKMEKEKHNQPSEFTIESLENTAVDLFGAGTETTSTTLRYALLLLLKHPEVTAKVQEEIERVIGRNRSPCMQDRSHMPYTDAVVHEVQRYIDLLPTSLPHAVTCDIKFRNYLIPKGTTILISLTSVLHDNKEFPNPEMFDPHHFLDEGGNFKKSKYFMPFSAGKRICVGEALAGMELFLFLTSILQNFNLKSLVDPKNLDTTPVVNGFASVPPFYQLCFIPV
# How it was run: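 Fluorescence readout of CYP2C9 activity (SF9-expressed human enzyme) at 0.75 h. The primary screen used 10 uM in duplicate, with concentration-response follow-up for actives; acetonitrile was the negative control.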
# [9] = molecular target: human Caspase 5 (CASP5), CASP5 (gene 838) (UniProt P51878); assay: NVS_ENZ_hCASP5: NovaScreen (NVS) Enzymatic Assay for human Caspase 5 (CASP5) (AID 2283137)
# How it was run: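 Fluorescent substrate readout of CASP5 activity (loss-of-signal), measured 2 h post-dose. Protein expressed in E. coli. Primary screen duplicate at 25 uM; actives meeting threshold (e.g., 30% inhibition) rerun singleton, max 50 uM.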
# [10] = molecular target: Cytochrome P450 2C19 (Homo sapiens) (UniProt P33261); assay: NVS_ADME_hCYP2C19: NovaScreen (NVS) CYP450-related Enzyme Activity (ADME) Assay for human CYP2C19 (AID 2283113);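 further: potency for inhibition seen as loss of fluorescent signal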
# How it was run: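 Fluorescence intensity was measured 1 hour after chemicals were added to insect-cell-derived recombinant CYP2C19 with fluorogenic substrate. Decreased signal versus acetonitrile control was taken as reduced enzyme activity; initial testing used 10 uM in duplicate.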
# [11] = molecular target: rat CYP2A2, Cyp2a2 (gene 24895) (UniProt P15149); assay: NVS_ADME_rCYP2A2: NovaScreen (NVS) CYP450-related Enzyme Activity (ADME) Assay for rat CYP2A2 (AID 2283116)
# Chain of rat CYP2A2, Cyp2a2 (gene 24895) (P15149 whole entry, looked up): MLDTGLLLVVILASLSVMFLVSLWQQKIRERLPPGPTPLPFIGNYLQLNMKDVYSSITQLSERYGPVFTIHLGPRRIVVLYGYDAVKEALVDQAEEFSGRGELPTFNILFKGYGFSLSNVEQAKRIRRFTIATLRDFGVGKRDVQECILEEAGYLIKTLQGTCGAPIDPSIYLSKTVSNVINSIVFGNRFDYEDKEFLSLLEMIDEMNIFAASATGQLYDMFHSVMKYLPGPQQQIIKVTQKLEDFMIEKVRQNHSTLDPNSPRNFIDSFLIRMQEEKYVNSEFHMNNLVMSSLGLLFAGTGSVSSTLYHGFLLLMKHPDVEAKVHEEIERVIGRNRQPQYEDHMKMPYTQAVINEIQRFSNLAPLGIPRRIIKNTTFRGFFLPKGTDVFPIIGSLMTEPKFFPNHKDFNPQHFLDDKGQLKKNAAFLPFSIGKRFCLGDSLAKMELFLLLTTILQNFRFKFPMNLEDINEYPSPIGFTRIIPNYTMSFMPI
# How it was run: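 Compounds first tested in duplicate at 10 uM, then in singleton concentration series up to 20 uM when over threshold. Activity of the recombinant enzyme read by fluorescence at 0.2 h, normalised to acetonitrile vehicle.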
# [12] = molecular target: rat CYP2C11, Cyp2c11 (gene 29277) (UniProt P08683); assay: NVS_ADME_rCYP2C11: NovaScreen (NVS) CYP450-related Enzyme Activity (ADME) Assay for rat CYP2C11 (AID 2283118)
# Chain of rat CYP2C11, Cyp2c11 (gene 29277) (P08683 whole entry, looked up): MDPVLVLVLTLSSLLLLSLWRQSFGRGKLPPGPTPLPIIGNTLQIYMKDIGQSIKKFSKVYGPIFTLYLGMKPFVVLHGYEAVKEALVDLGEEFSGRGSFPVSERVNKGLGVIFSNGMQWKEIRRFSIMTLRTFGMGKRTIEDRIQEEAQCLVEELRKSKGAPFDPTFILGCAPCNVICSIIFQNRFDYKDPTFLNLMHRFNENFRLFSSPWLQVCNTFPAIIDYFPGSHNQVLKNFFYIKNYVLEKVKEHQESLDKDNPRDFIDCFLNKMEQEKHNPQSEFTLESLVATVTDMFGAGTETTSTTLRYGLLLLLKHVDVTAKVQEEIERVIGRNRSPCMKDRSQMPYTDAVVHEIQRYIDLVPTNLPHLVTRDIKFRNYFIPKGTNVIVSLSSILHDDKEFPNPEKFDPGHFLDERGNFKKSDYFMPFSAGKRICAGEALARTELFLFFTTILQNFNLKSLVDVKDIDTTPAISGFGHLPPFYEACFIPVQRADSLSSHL
# How it was run: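 Screened first at 10 uM in duplicate, hits followed by concentration-response. Recombinant rat enzyme activity monitored by fluorescence 0.33 h post-dosing, normalised to acetonitrile negative control.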
# rat CYP2C6, gene 293989 = assay: NVS_ADME_rCYP2C6: NovaScreen (NVS) CYP450-related Enzyme Activity (ADME) Assay for rat CYP2C6 (AID 2283120)
# How it was run: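 Compounds first tested in duplicate at 10 uM, hits (e.g. 30% inhibition) re-run in singleton dose series to a 20 uM top concentration. Enzyme activity of recombinant rat CYP2C6 measured via fluorescent substrate turnover after 1 h; acetonitrile baseline.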
# rat CYP3A1, gene 25642 = assay: NVS_ADME_rCYP3A1: NovaScreen (NVS) CYP450-related Enzyme Activity (ADME) Assay for rat CYP3A1 (AID 2283126)
# How it was run: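 Compounds went first at 10 uM duplicate, then to series with 20 uM maximum. Fluorescence from substrate turnover by the recombinant enzyme was measured 0.5 h post-dosing, inhibition scored against acetonitrile vehicle.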
# [13] = molecular target: rat CYP3A2, Cyp3a2 (gene 266682) (UniProt P05183); assay: NVS_ADME_rCYP3A2: NovaScreen (NVS) CYP450-related Enzyme Activity (ADME) Assay for rat CYP3A2 (AID 2283128)
# Chain of rat CYP3A2, Cyp3a2 (gene 266682) (P05183 whole entry, looked up): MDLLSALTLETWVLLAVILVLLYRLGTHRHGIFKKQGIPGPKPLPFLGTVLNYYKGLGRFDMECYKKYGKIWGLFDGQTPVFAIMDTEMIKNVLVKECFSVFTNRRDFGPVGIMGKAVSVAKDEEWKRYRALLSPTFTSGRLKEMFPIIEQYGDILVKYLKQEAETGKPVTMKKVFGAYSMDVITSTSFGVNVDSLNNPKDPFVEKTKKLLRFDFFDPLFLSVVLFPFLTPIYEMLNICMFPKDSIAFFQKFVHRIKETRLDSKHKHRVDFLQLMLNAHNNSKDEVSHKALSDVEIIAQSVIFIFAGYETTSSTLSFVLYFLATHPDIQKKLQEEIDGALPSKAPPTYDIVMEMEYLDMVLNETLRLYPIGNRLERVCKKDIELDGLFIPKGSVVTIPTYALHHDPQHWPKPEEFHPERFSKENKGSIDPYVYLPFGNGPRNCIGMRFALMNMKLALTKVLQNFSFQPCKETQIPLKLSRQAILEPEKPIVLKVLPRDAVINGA
# How it was run: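 Fluorescence readout of extracted rat CYP3A2 activity 0.5 h post-dose, acetonitrile as negative control. Single-point testing in duplicate at 10 uM, followed by concentration series to a 20 uM maximum for actives.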
compound,measurement,setting,value
C=C(C)C(N)=O,outcome,[1],inactive
same,outcome,[2],inactive
CC(=O)CCC=C(C)CCC=C(C)C,outcome,[3],inactive
CCCCOCCOCCO,outcome,Caspase-3 (Homo sapiens),inactive
O=S1(=O)CC(Cl)(Cl)C(Cl)(Cl)C1,AC50,[4],4.55 µM (active)
same,AC50,[5],431 nM (active)
CC(C)Cc1ccc(C(C)C(=O)O)cc1 (centres undefined),outcome,[4],inactive
O=C1OC2(c3ccc(O)cc3Oc3cc(O)ccc32)c2ccccc21,AC50,[3],7.41 µM (active)
CC/C(=C(\c1ccccc1)c1ccc(OCCN(C)C)cc1)c1ccccc1,outcome,[5],inactive
same,AC50,[2],33.4 µM (active)
same,outcome,[2],inactive
same,outcome,[3],inactive
same,outcome,[6],inactive
same,outcome,CDK2 (gene 1017),inactive
same,outcome,[7],inactive
O=[N+]([O-])c1cc(N(CCO)CCO)ccc1NCCO,AC50,[4],3.87 µM (active)
same,AC50,[8],2.42 µM (active)
same,AC50,[9],8.66 µM (active)
CC(=O)OC(C)(C)C1CC=C(C)CC1 (centres undefined),AC50,[10],3.56 µM (active)
C=CC(=O)OCC(CO)(COC(=O)C=C)COC(=O)C=C,AC50,[10],1.76 µM (active)
CC1=CC(C)C(C=O)C(C)C1 (centres undefined) (tested in a mixture with another compound),outcome,[3],inactive
C#C[C@]1(O)CC[C@H]2[C@@H]3CCc4cc(O)ccc4[C@H]3CC[C@@]21C,AC50,[8],6.68 µM (active) and 7.82 µM (active) and 6.49 µM (active)
same,AC50,[10],1.02 µM (active) and 2.09 µM (active) and 1.18 µM (active)
same,AC50,[11],785 nM (active) and 1.44 µM (active) and 680 nM (active)
same,AC50,[12],2.5 µM (active) and 2.81 µM (active) and 1.76 µM (active)
same,AC50,"rat CYP2C6, gene 293989",1.43 µM (active) and 2.55 µM (active) and 1.67 µM (active)
same,AC50,"rat CYP3A1, gene 25642",2.51 µM (active) and 3.73 µM (active) and 1.4 µM (active)
same,AC50,[13],1.2 µM (active) and 2.59 µM (active) and 1.12 µM (active)
same,outcome,[2],inactive

# Source: PubChem BioAssay (EPA / NIEHS)
